# Molecular target: ALOX12B
# Experiment: pooled miR-30 sensor sort-seq; sequence = guide strand
# Settings: shRNA
row,Sequence,sensor-assay potency score (higher = more potent)
1,TACTTCTCCAGTGCATTCCACA,-0.953
2,TATAGTGACATATCGGATCAGC,-0.0361
3,TTAAAGTTGATGAGAATTGGGA,-0.16
4,TCTGCTGTTGTCTTTCCTGTGG,-0.381
5,AACTTGTCTGGGATCCGCGTGC,0.172
6,TAATAGGTGATGATCTCCGTCA,-0.427
7,TACTGGTACCCAAAGAAGGTGT,-0.741
8,TCATCTGCTGTTGTCTTTCCTG,-0.399

# Molecular target: ALPK1
# Experiment: as above
# Settings: shRNA
row,Sequence,sensor-assay potency score (higher = more potent)
1,TTCACTAATTTCTTCTCCCTGC,-0.272
2,AAATCGACCACAACATCTCTAT,-0.634
3,TATACAGACCGACTGCACCAGG,-1.24
4,TTGAACTTGTAAATGTTCCTTC,0.693
5,TTGATGAAGATGATGAACCCAA,0.0893
6,TTGTTCATAGAGTCTCTTGTTA,0.0334
7,TTGCAGAGGAACTAAACCCTGA,-0.0397
8,TTCATTACATTCCACATGCTGG,-0.496
9,TAAATCGACCACAACATCTCTA,0.166
10,TAACTTCTTGAGACAGAGCTTC,-0.293
11,TCTGTTTTCACCACTTTCGTGT,0.311

# Molecular target: AMICA1
# Experiment: as above
# Settings: shRNA
row,Sequence,sensor-assay potency score (higher = more potent)
1,AATAGTATAGCACATATTCGTC,-1.02
2,TATACATTTGTCTTCTGTGCTC,-0.0847
3,TCTGGATTAGTCTTCTTCGTGT,-0.36
4,TCTATCTTGAATATACATTTGT,-0.466
5,TTCTTGAACACCAGGTTCCCTA,-1.01
6,TATCAGAACAGGGAGCAGCAGG,-0.745
7,TTGCACATCTTGGAGCAGGAGA,-0.908
8,TTTTCAAGTGAGTTGTTCCGAT,-0.169
9,TGAATATACATTTGTCTTCTGT,-0.514
10,TTTGTCTTCTGTGCTCTGGAAA,-0.894
11,TATAGCACATATTCGTCCTTGG,-0.0697
12,TATCTCTGGATTAGTCTTCTTC,-0.382

# Molecular target: AMOTL1
# Experiment: as above
# Settings: shRNA
row,Sequence,sensor-assay potency score (higher = more potent)
1,TTGTGGGTCTTCTTGAGTGAGG,-0.72
2,TTCTTGAGTGAGGTTTTCCGTG,-0.593
3,TTCTTTTTCAAACTTGTGGAGC,-0.646
4,TTTGTCTTCATGCCCTTCGTAT,-0.754
5,TTTCTCAACATATGCTTGCTTC,-0.629
6,TTAACTTTGTTTGCAAACCTAC,0.352
7,TTTTTCAAACTTGTGGAGCTTG,0.0773
8,TAGCAGTCTCTAGTCGATCTCG,-0.33
9,TTGTCAGTCTGTGTGCTGCTGT,0.0814

# Reference: the OligoGym collection
